# The panel holds about 83,000 compounds, 20% with a hit somewhere; the sample as a whole holds those more often.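 In brief: 96-well plates, 48 h treatment, single concentration, percent growth endpoint.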 Unmarked numbers belong to inactive results. Active and inactive are the calls of the source. The calls were made as follows: active = growth percent below 10; inactive = the rest.
# Legend:
# Assay in all cases: NCI-60 one-dose screen, 48 h (100 = growth as untreated, 0 = no growth, -100 = all killed)
# Details in all cases: 10 µM unless noted
# DU-145 prostate = system: DU-145 prostate
# K-562 leukemia = system: K-562 leukemia
# MALME-3M melanoma = system: MALME-3M melanoma
# MDA-MB-231 breast = system: MDA-MB-231 breast
# RXF 393 renal = system: RXF 393 renal
# SF-268 CNS = system: SF-268 CNS
# SF-295 CNS = system: SF-295 CNS
# SF-539 CNS = system: SF-539 CNS
# UACC-257 melanoma = system: UACC-257 melanoma
# M14 melanoma = system: M14 melanoma
SMILES,growth (DU-145 prostate),growth (K-562 leukemia),growth (MALME-3M melanoma),growth (MDA-MB-231 breast),growth (RXF 393 renal),growth (SF-268 CNS),growth (SF-295 CNS),growth (SF-539 CNS),growth (UACC-257 melanoma),growth (M14 melanoma)
O=C(O)c1c[nH]c2ccccc2c1=O,98.6%,93.1%,91.9%,98.1%,116%,102%,104%,93.9%,112%,101%
C/C=C/C1OCC(CC)C(CCC)O1 (stereo not given),115%,89.3%,114%,100%,124%,101%,113%,99.1%,93.5%,104%
O=C(OCC1CCCO1)c1ccc([N+](=O)[O-])cc1 (stereo not given),113%,111%,106%,106%,102%,106%,102%,102%,85.5%,101%
Cc1cc(C(=O)NN)c(C#N)c(=O)[nH]1,106%,116%,103%,106%,99.5%,116%,127%,87.7%,95.4%,100%
CCOC(=O)c1ccc(C(C)(C)C)cc1,104%,94.5%,103%,114%,118%,98.9%,108%,110%,99.9%,104%
O=[N+]([O-])c1c(O)c(CNCCCO)cc(CNCCCO)c1O,132%,95.9%,109%,99.8%,99.7%,118%,106%,94.6%,108%,107%
C=CCS(C)(=O)=O,108%,103%,121%,97.9%,98%,103%,93.8%,96.3%,89.5%,95.8%
CCOc1ccccc1NC(=O)CCl,105%,86.8%,92.2%,83.8%,93.9%,91.7%,87.4%,114%,102%,79.1%
Oc1cccnc1CN1CCCC1,113%,99.5%,107%,105%,116%,104%,113%,102%,98.3%,112%
Cc1ccc(NC(=O)c2ccccc2Cl)cc1,112%,99.6%,123%,118%,108%,109%,108%,107%,131%,114%
NCC(O)C(O)C(O)C(O)CO (stereo not given),101%,103%,90.5%,91.9%,109%,96.2%,106%,101%,85%,93.9%
CCN1CCCC(N2c3ccccc3Sc3ccccc32)C1 (stereo not given),94.1%,91.8%,92.1%,76.5%,104%,103%,107%,103%,104%,99.8%
Nc1c(O)c(S(=O)(=O)O)c(O)c2c1C(=O)c1ccccc1C2=O,21.4%,22.1%,-0.703% (active),42.3%,75.3%,45.9%,12.8%,61.6%,1.57% (active),35%
ClCC(Cl)C1CCC(Cl)C(Cl)C1 (stereo not given),102%,105%,99.5%,113%,125%,98.1%,95.9%,96.6%,101%,101%
Cc1cc2nc(C)c(C)nc2cc1C,115%,119%,109%,101%,109%,109%,89%,104%,97.8%,108%
C1Cc2onc(-c3noc4c3CCC4)c2C1,115%,109%,108%,116%,134%,110%,104%,108%,110%,110%
Cc1ccccc1NC(=O)Oc1ccc(Cl)cc1C(=O)c1ccccc1,87.4%,96.1%,105%,85.1%,82%,72.7%,107%,87.3%,102%,103%
Cc1ccc(C)c2c1CCC2=O,102%,133%,103%,117%,87.9%,96.8%,91.6%,95.6%,107%,95.7%
CN(C)CCOC(=O)Nc1ccc(Cc2ccc(NC(=O)OCCN(C)C)cc2)cc1,86.3% [100 µM],-30.1% [100 µM] (active),69.1% [100 µM],65.8% [100 µM],32.2% [100 µM],90.3% [100 µM],87.6% [100 µM],-66.5% [100 µM] (active),-61.6% [100 µM] (active),-38.6% [100 µM] (active)
CC1CCC(C)(C)c2ccccc21 (stereo not given),110%,115%,100%,94.6%,109%,104%,89.2%,97.2%,100%,95.7%
C/C(=N\Nc1ccc([N+](=O)[O-])cc1[N+](=O)[O-])c1ccc(Br)cc1,103%,98.7%,107%,91.5%,106%,97.2%,94.4%,106%,87.9%,106%
CC(=O)c1cc(O)ccc1O,114%,91.7%,111%,96.6%,88.8%,109%,104%,92.5%,104%,101%
Cc1ccc(N2C(=O)c3cccc4c(N)c(S(=O)(=O)O)cc(c34)C2=O)cc1,120%,103%,135%,106%,111%,108%,129%,107%,114%,111%
Oc1ccc2ccccc2c1CN1CCOCC1,124%,118%,121%,109%,128%,102%,110%,81.4%,120%,98%
O=C(OC1CCCC1)c1ccccc1Cl,109%,106%,102%,97.3%,112%,104%,100%,98.6%,109%,101%
OCCOc1ccc(-c2cc(-c3ccccn3)nc(-c3ccccn3)c2)cc1,-10.2% (active),-2.31% (active),17.3%,21.4%,2.52% (active),15%,14.6%,-6.53% (active),1.35% (active),-62.5% (active)
COc1cccc2c1Cc1ccccc1-2,106%,94.4%,117%,93.6%,97.9%,99.8%,103%,107%,102%,102%
COc1ccc(C(=O)C(=O)c2ccccc2)cc1,113%,111%,101%,101%,92.9%,105%,96.6%,117%,111%,106%
CN1C(=O)NC(c2ccc(Cl)cc2)(c2ccc(Cl)cc2)C1=O,102%,70.1%,108%,99.8%,62%,102%,102%,111%,118%,100%
CC(C)c1ncc([N+](=O)[O-])n1C,122%,123%,129%,118%,115%,121%,127%,98.2%,97.2%,103%
